In all, about 320,000 compounds went through this assay and about 2,100 (0.66%) were called active. Another 53% or so got no clear call; they are omitted. The sample holds actives, similar compounds and a random draw of the others, so the mix is not that of the screen. Calls follow the shape of the dose curve; as a rule, active = well fitted inhibition curve with a large enough effect in the signal ratio, with a control signal flat (not every such curve was filed as active); inconclusive = small, poorly fitted or top-dose-only effect, or effect the other way, or a change in a side signal; inactive = flat fitted curve, though single readings scatter; the % refers to the signal ratio.
Potency is read from the fitted curve at half-maximal effect.

This assay can be described thus: qHTS Assay for Lipid Storage Modulators in Drosophila S3 Cells.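 As to cell number change: cells counted by Cell Tracker Red CMTPX staining in the red channel.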 As to lipid storage change, negative = inhibition: % is scaled to controls: 0 for no effect and ±100 for the full control effect. Conditions: BODIPY lipid droplet fluorescence, 18-24 h, cells fed with added oleic acid; cell number change: measured here: cell count max response; series mostly up to 46.1 µM; lipid storage change, negative = inhibition: at the top concentration. The text has this: NIH Molecular Libraries Probe Production Centers Network [MLPCN] NIH Chemical Genomics Center [NCGC] MLPCN Grant: 1 R03 MH085686-01 Assay Submitter (PI): Beller, Mathias; Max-Planck-Institut fur Biophysikalische Chemie NCGC Assay Overview: Storing lipids as a reservoir for energy or the anabolism of elementary metabolites is a common feature of probably all cells and is conserved from bacteria to humans. The universal cellular lipid storage organelle is the so-called lipid storage droplet (LD). Although ubiquitous, LDs share a simple structure composed of a hydrophobic core that harbors the storage lipids, which is shielded by a droplet-specific phospholipid monolayer to which proteins are attached. The current model of LD biogenesis involves an incorporation of the lipid core into the membrane leaflets of the endoplasmic reticulum (ER) followed by a subsequent budding-like maturation of a LD, which ultimately pinches off. Once released, LD volume can increase by localized lipogenesis or fusion of existing droplet. Storage lipids are re-mobilized enzymatically by lipase activity. Lipase regulation in the adipocyte is heavily studied and involves multiple components including catecholamine signaling, the LD-associated proteins Perilipin and comparative gene identification (CGI-58) and at least two lipases named hormone sensitive lipase (HSL) and adipocyte triglyceride lipase (ATGL). LD regulation outside of the adipocyte is poorly understood and only few components are known. However, there is an urgent need to learn more about ectopic fat depots as mislocalized storage of lipids, for example in the liver or muscle, is an eminent health problem associated with insulin resistance or the metabolic syndrome. We developed a laser-scanning cytometer assay to enable 1,536-well screening and combined the results of the small molecules screen with an RNAi database based on lipid storage.
Triacsin C (Sigma-Aldrich T-4540), an inhibitor of long-chain fatty acyl CoA synthetase that blocks synthesis of triglycerides, was used as a positive control for lipid under-storage. A total of 23 nL of compound solution of different concentrations were transferred to the assay plates using a Kalypsys pin tool equipped with a 1,536-pin array containing 10-nL slotted pins (FP1S10, 0.457-mm diameter, 50.8 mm long; V&P Scientific). One microliter of oleic acid (400 uM) was added, and the plate was lidded with stainless steel rubber gasket lined lids containing pinholes. […] Fluorescence was detected by excitation of the fluorophores with a 488-nm laser on an Acumen Explorer (TTP Lab Tech). The total intensity in channel 2 (500-530 nm) reflected lipid droplet accumulation. Cells were detected using channel 3 (575-640 nm) with 5-um width and 100-um depth filters. The ratio of the number of objects in PMT channel 2 over the number of objects in PMT channel 3 was also calculated. Percent activity was computed relative to an internal control (100% inhibited lipid droplet deposition due to the presence of 20 uM Triacsin C), which was added to 32 wells/plate.
(In general: In qHTS, concentration-response curves come from the screen itself.)
Regarding `O=C(/C=C/c1ccc([N+](=O)[O-])cc1)c1ccco1`, the “lipid storage change, negative = inhibition” value was 1.8% (inactive) and the cell number change turned out to be -5.18%.

On to `CCOC(=O)N1CCN(CC(O)COc2c(C)cc(C)cc2C)CC1` (centres undefined), for which the “lipid storage change, negative = inhibition” value was 7.41% (inactive) and the cell number change was 5%.

With `CCOC(=O)C(C(=O)OCC)c1c([N+](=O)[O-])c(=O)n2c3c(cccc13)CCC2`, the “lipid storage change, negative = inhibition” value is 12.6% (inactive) and the cell number change is 0.163%. Consider `O=C(NCCN1CCOCC1)c1ccc(CS(=O)c2ccccc2Cl)o1` (centres undefined), for which the Potency is 4.11 µM (active) and the cell number change is -8.85%. As to `O=C(CC1C(=O)NCCN1Cc1ccc(-c2ccccc2)cc1)NCCOc1cccnc1` (centres undefined), the “lipid storage change, negative = inhibition” value is 3.12% (inactive) and the cell number change was found to be -0.0435%. The matching figures for `Nc1nc(-c2ccccc2)nn1C(=O)c1ccco1`: -0.905% (inactive) and -9.73%. `Cc1ccc(C)c(NS(=O)(=O)c2ccc(-c3ccc(=O)[nH]n3)o2)c1`: the “lipid storage change, negative = inhibition” value is -0.445% (inactive) and the cell number change is -3.63%.

In the case of `COc1ccc(Br)cc1CSC(=N)N`, the “lipid storage change, negative = inhibition” value is 1.61% (inactive) and the cell number change is 1.43%. With `COc1cn(-c2ccccc2)nc1C(=O)Nc1ccccc1`, the Potency was 0.92 µM (active) and the cell number change is 5.86%. As for `COCCNC(=O)CSc1nc2ccccc2c(=O)n1CCC(=O)NCCc1ccc(OC)c(OC)c1`, the “lipid storage change, negative = inhibition” value was -6.85% (inactive) and the cell number change was -7%. In the same order, the values of `Cc1cccc(NC(=O)c2c(C)nc3ccccn23)c1` are 6.1% (inactive) and 6.85%. Turning to `O=C(CCC(=O)c1ccc(F)cc1)Nc1cccc(C(F)(F)F)c1`, the “lipid storage change, negative = inhibition” value is -22% (inactive) and the cell number change turned out to be -4.38%. Turning to `O=C(N/N=C/c1cccnc1)c1ccc(NC(=O)c2ccc(Cl)cc2)cc1`, the Potency is 0.13 µM (active) and the cell number change is 0.451%. Turning to `N#Cc1ccc(OCC(=O)Nc2nc(-c3cccnc3)cs2)cc1`, the molecule was called inactive and the cell number change was -1.13%. Consider `CCC(=O)N(c1ccc(C(=O)O)cc1)c1nc(-c2ccc(OC)cc2)c(C)s1`, for which the “lipid storage change, negative = inhibition” value is 1.19% (inactive) and the cell number change is -9.44%. Consider `CC(=O)COc1ccc2c(-c3ccccc3)cc(=O)oc2c1C`, for which the “lipid storage change, negative = inhibition” value was 10.7% (inactive) and the cell number change came to -1.68%. In the same order, the values of `Cc1ccc(N=Nc2ccc(C)cc2NC(=O)Nc2ccccc2F)cc1` are -11.3% (inactive) and 4.52%. The matching figures for `C/C(=N\NC(=O)c1ccc(F)cc1)c1cccc(NC(=O)c2cccc(F)c2)c1`: -24.1% (inactive) and 11.9%. As to `O=C(/C=C\c1ccc(-c2cccc([N+](=O)[O-])c2)o1)N1CCOCC1`, the “lipid storage change, negative = inhibition” value is 0.516% (inactive) and the cell number change was 1.96%. For the molecule `Cc1cc(NC(=O)CCC(=O)N(CC(=O)NCC2CCCO2)c2ccc3c(c2)OCCO3)no1` (centres undefined), the “lipid storage change, negative = inhibition” value was 1.58% (inactive) and the cell number change is 10.4%.

For `Cc1cc(F)c(F)c(C(=O)NC2CC2)c1Cl`, the Potency is 9.2 µM (active). With `Cc1ccc(S(=O)(=O)N(C)/N=C/C=C/c2ccccc2)cc1`, the “lipid storage change, negative = inhibition” value is -4.88% (inactive) and the cell number change was -10.7%.

On to `Cc1[nH]c(C)c(S(=O)(=O)Nc2ccc(OC(F)(F)F)cc2)c1C(=O)N1CCCCC1`, for which the Potency was 4.11 µM (active) and the cell number change is -12.7%.

For the molecule `COc1ccc(S(=O)(=O)N2CCCCC2)cc1NC(=O)CNc1ccc(F)cc1C`, the “lipid storage change, negative = inhibition” value was 29% (inactive) and the cell number change was 11.8%. On to `CC(=O)c1c(C)[nH]c(C(=O)OCCCCN2C(=O)c3ccccc3C2=O)c1C`, for which the Potency is 0.58 µM (active) and the cell number change is -18.3%. In the case of `COc1cc(-c2cc(-c3ccc(N)cc3)[nH]c(=O)c2C#N)cc(OC)c1OC`, the “lipid storage change, negative = inhibition” value is 11.6% (inactive) and the cell number change is 28%. The matching figures for `Cc1ccnc(NS(=O)(=O)c2cccc([N+](=O)[O-])c2)c1`: -5.01% (inactive) and 3.2%.

Turning to `COc1ccc(S(=O)(=O)Oc2cccc(C(=S)N3CCOCC3)c2)cc1`, the call was inactive and the cell number change was -15.5%. `Cc1ccc(Nc2cnn(C34CC5CC(CC(CC(=O)O)(C5)C3)C4)c(=O)c2Cl)c(Cl)c1`: the “lipid storage change, negative = inhibition” value was 2.44% (inactive) and the cell number change was determined as 5.36%. As to `Cc1ccc(-n2c(SCC(=O)NNC(=S)Nc3ccccc3)nc3ccccc3c2=O)cc1`, the “lipid storage change, negative = inhibition” value is 5% (inactive) and the cell number change was found to be 9.73%.

Regarding `Cc1cccn2c(=O)c3cc(C(=O)NCCCN4CCOCC4)n(C)c3nc12`, the “lipid storage change, negative = inhibition” value is 21.1% (inactive). Regarding `CCOC(=O)C1CCN(c2ccc([N+](=O)[O-])cc2)CC1`, the “lipid storage change, negative = inhibition” value is -22.6% (inactive) and the cell number change came to -12%. In the case of `O=C(Nc1ccc(F)cc1)/C(=C1/CCCCCN1)[N+](=O)[O-]`, the molecule was classed as inactive and the cell number change was 18.2%. The matching figures for `COc1cc2c(cc1OC)C(c1ccc3c(c1)OCO3)C1=C(CC(C)(C)CC1=O)N2` (centres undefined): “inactive” and -17.2%. With `COc1ccc(S(=O)(=O)N(C)c2ccc(C(=O)N3CCC(C(N)=O)CC3)cc2)cc1`, the “lipid storage change, negative = inhibition” value was 1.68% (inactive) and the cell number change was found to be -14.8%.

In the case of `O=C(CCN1C(=O)/C(=C/c2ccccc2F)SC1=S)Nc1ccccn1`, the outcome was inactive and the cell number change was 23.3%. As for `CCOC(=O)c1c2ccccc2[n+]([O-])n1CCO`, the Potency is 18.4 µM (active) and the cell number change came to -10.4%.

For the molecule `Cc1noc(C)c1S(=O)(=O)N1CCC(C(=O)Nc2ccc(OC(F)(F)F)cc2)CC1`, the Potency is 18.4 µM (active) and the cell number change is -15.1%. In the case of `CC(=O)C1=C(O)C(=O)N(CCc2c[nH]c3ccccc23)C1c1ccc(O)cc1` (centres undefined), the “lipid storage change, negative = inhibition” value was -9.82% (inactive) and the cell number change was determined as -2.81%.

Turning to `CC1(C)CC2CC(C)(CN2C(=O)Cc2ccccc2)C1` (centres undefined), the “lipid storage change, negative = inhibition” value was 9.29% (inactive) and the cell number change was -11.2%. As for `CC(C)n1c(N2CCN(C(=O)NCc3ccccc3)CC2)nc2ccccc21`, the result was inactive and the cell number change was -4.04%.

For `Cc1nn(Cc2ccc(Cl)cc2)c(C)c1NC(=O)CCCn1nc(C)c([N+](=O)[O-])c1C`, the Potency is 2.31 µM (active) and the cell number change was 3.25%. `Cc1c(N=Cc2ccccn2)c(=O)n(-c2ccccc2)n1C`: the Potency is 16.4 µM (active) and the cell number change was -11.2%.
